Inconclusive results are not listed. Where a call stands in place of a potency, no number is given. Calls of active or inactive are those of the source. Unless noted, calls come from the whole dose curve; as a rule, active = well fitted inhibition curve with a large enough effect; inconclusive = small, poorly fitted or top-dose-only effect; inactive = no such curve, though single readings can be large or run the other way.
Assay: qHTS profiling of the MIPE4 collection as inhibitors of Plasmodium falciparum (DD2) proliferation (AID 743345; call rule not given here)
Conditions: P. falciparum Dd2 in erythrocytes, SYBR Green DNA, 72 h; at 28.5 µM (top of the series)
Summary of the method: (§1)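 Erythrocytes infected with P. falciparum (0.3% parasitemia, 2.5% hematocrit) incubated with compounds 72 h at 37 C, 5% CO2. Lysis with saponin/Triton buffer containing SYBR Green I, overnight at room temperature in the dark; DNA fluorescence (485/535 nm) normalised to 0.29 uM artemisinin and DMSO.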

Question: Which parasite growth remaining, % of DMSO control (lower = more inhibition) does the source give for `O=C1C(=O)c2ccccc2C(O)=C1C1CCC(c2ccc(Cl)cc2)CC1` (configuration not stated) here?
Answer: The parasite growth remaining, % of DMSO control (lower = more inhibition) was 9.71%.

Question: Which parasite growth remaining, % of DMSO control (lower = more inhibition) does the source give for `CCOC(=O)Nc1ccc2c(c1)N(C(=O)CCN1CCOCC1)c1ccccc1S2` here?
Answer: Its parasite growth remaining, % of DMSO control (lower = more inhibition) is 85.2%.

Question: Which parasite growth remaining, % of DMSO control (lower = more inhibition) does the source give for `NS(=O)(=O)Cc1noc2ccccc12` here?
Answer: Its parasite growth remaining, % of DMSO control (lower = more inhibition) is 99.5%.

Assay: qHTS profiling of the MIPE4 collection as inhibitors of Plasmodium falciparum (DD2) proliferation (Rep 2) (AID 743346; call rule not given here)
Conditions: P. falciparum Dd2 in erythrocytes, SYBR Green DNA, 72 h; at 28.5 µM (top of the series)
Summary of the method: as §1

Question: Which parasite growth, % of control (lower = inhibition) does the source give for `O=C1C(=O)c2ccccc2C(O)=C1C1CCC(c2ccc(Cl)cc2)CC1` (configuration not stated) here?
Answer: The parasite growth, % of control (lower = inhibition) was 18.4%.

Question: Which parasite growth, % of control (lower = inhibition) does the source give for `CCOC(=O)Nc1ccc2c(c1)N(C(=O)CCN1CCOCC1)c1ccccc1S2` here?
Answer: The parasite growth, % of control (lower = inhibition) was 68.2%.

Question: Which parasite growth, % of control (lower = inhibition) does the source give for `NS(=O)(=O)Cc1noc2ccccc12` here?
Answer: Its parasite growth, % of control (lower = inhibition) is 74.3%.

Assay: qHTS profiling of the MIPE4 collection as inhibitors of Plasmodium falciparum (HB3) proliferation (AID 743347; call rule not given here)
Conditions: P. falciparum HB3 in erythrocytes, SYBR Green DNA, 72 h; at 28.5 µM (top of the series)
Summary of the method: as §1

Question: Which growth, % of control does the source give for `O=C1C(=O)c2ccccc2C(O)=C1C1CCC(c2ccc(Cl)cc2)CC1` (configuration not stated) here?
Answer: Its growth, % of control is 5.96%.

Question: Which growth, % of control does the source give for `CCOC(=O)Nc1ccc2c(c1)N(C(=O)CCN1CCOCC1)c1ccccc1S2` here?
Answer: Its growth, % of control is 41.6%.

Question: With `NS(=O)(=O)Cc1noc2ccccc12` as the compound, how does the growth, % of control read?
Answer: The growth, % of control was 106%.

Assay: qHTS assay for measurement of the activity of small molecule inhibitors on Zika virus induced Caspase-3 activity in human iPSC derived neural progenitor cells (hNPCs) (AID 1224857); note: nearly all actives have a fitted effect of over 65% in size; note: potency is the fitted concentration of half-maximal effect
Conditions: hNPCs ZIKV-induced caspase-3/7, Caspase-Glo luminescence, 6 h; series mostly up to 45.7 µM
Summary of the method: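 Quantitative HTS format: human iPSC neural progenitors, 1 h compound pretreatment, ZIKV 2 FFU/cell for 6 h at 37 C. Percent inhibition derived from luminescent caspase-3/7 signal between uninfected and infected controls.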

Question: For `CN(C)CCOC(=O)C(c1ccccc1)C1(O)CCCC1` (configuration not stated), which Potency is on record?
Answer: The Potency was “inactive”.

Question: With `O=C(O)C1(C(=O)O)CCC1.[NH2-].[NH2-].[Pt+2]` as the compound, how does the Potency read?
Answer: Its Potency is “inactive”.

Question: With `CC(CNC1CCCCC1)OC(=O)c1ccccc1` (configuration not stated) as the compound, how does the Potency read?
Answer: The Potency was “inactive”.

Question: Which Potency does the source give for `O=C1C(=O)c2ccccc2C(O)=C1C1CCC(c2ccc(Cl)cc2)CC1` (configuration not stated) here?
Answer: Its Potency is “inactive”.

Question: For `CN1CCN(C2=Nc3cc(F)ccc3Cc3ccccc32)CC1`, which Potency is on record?
Answer: The Potency was “inactive”.

Question: Which Potency does the source give for `CCOC(=O)Nc1ccc2c(c1)N(C(=O)CCN1CCOCC1)c1ccccc1S2` here?
Answer: The Potency was “inactive”.

Question: For `CN=C(N)NCCC[C@H](N)C(=O)O`, which Potency is on record?
Answer: Its Potency is “inactive”.

Question: Which Potency does the source give for `NS(=O)(=O)Cc1noc2ccccc12` here?
Answer: Its Potency is “inactive”.

Question: With `CCCCCCCCCCCCOCCOCCOCCOCCOCCOCCOCCOCCOCCO` as the compound, how does the Potency read?
Answer: The Potency was “inactive”.

Question: For `OC[C@H]1O[C@@H](Oc2ccc(O)cc2)[C@H](O)[C@@H](O)[C@@H]1O`, which Potency is on record?
Answer: Its Potency is “inactive”.

Question: For `CC(C)=CCOc1ccc(/C=C/C(=O)c2ccc(OCC=C(C)C)cc2OCC(=O)O)cc1`, which Potency is on record?
Answer: Its Potency is “inactive”.

Question: For `CCCCN=C(N)N=C(N)N`, which Potency is on record?
Answer: Its Potency is “inactive”.

Question: For `CCO[C@@H]1O[C@H](C(COCc2ccccc2)OCc2ccccc2)[C@H](OCc2ccccc2)[C@H]1O` (some centres not stated), which Potency is on record?
Answer: The Potency was “inactive”.

Question: With `C[N+]1(C)CCC(=C(c2ccccc2)c2ccccc2)CC1` as the compound, how does the Potency read?
Answer: Its Potency is “inactive”.

Question: For `CC(=O)NC(=O)c1ccccc1O`, which Potency is on record?
Answer: Its Potency is “inactive”.

Question: For `CCN1/C(=C/C=C/c2sc3ccccc3[n+]2CC)Sc2ccccc21`, which Potency is on record?
Answer: Its Potency is 3.16 µM (active).

Question: With `Cc1cccc(C)c1NC(=O)c1ccccc1C(=O)O` as the compound, how does the Potency read?
Answer: The Potency was “inactive”.

Question: For `C#C[C@]1(O)CC[C@H]2[C@@H]3[C@H](C)CC4=C(CCC(=O)C4)[C@H]3CC[C@@]21C`, which Potency is on record?
Answer: Its Potency is “inactive”.

Question: For `OC[C@H]1O[C@@H]2O[C@H]3[C@H](O)[C@@H](O)[C@@H](O[C@H]4[C@H](O)[C@@H](O)[C@@H](O[C@H]5[C@H](O)[C@@H](O)[C@@H](O[C@H]6[C@H](O)[C@@H](O)[C@@H](O[C@H]7[C@H](O)[C@@H](O)[C@@H](O[C@H]8[C@H](O)[C@@H](O)[C@@H](O[C@H]1[C@H](O)[C@H]2O)O[C@@H]8CO)O[C@@H]7CO)O[C@@H]6CO)O[C@@H]5CO)O[C@@H]4CO)O[C@@H]3CO`, which Potency is on record?
Answer: The Potency was “inactive”.

Question: For `O[C@@H](c1cc(C(F)(F)F)nc2c(C(F)(F)F)cccc12)[C@H]1CCCCN1`, which Potency is on record?
Answer: Its Potency is “inactive”.

Question: With `Cc1nc(-c2ccc(Cl)cc2)oc1COC(C)(C)C(=O)O` as the compound, how does the Potency read?
Answer: Its Potency is “inactive”.

Question: For `CCCc1ncc(C[n+]2ccccc2C)c(N)n1`, which Potency is on record?
Answer: Its Potency is “inactive”.

Question: For `CNCCCCOc1ccccc1Cc1ccccc1`, which Potency is on record?
Answer: Its Potency is “inactive”.

Question: With `CCC(CC)(CC(=O)Nc1cccc(/C=C/c2nc(C3CCC3)cs2)c1)C(=O)O` as the compound, how does the Potency read?
Answer: The Potency was “inactive”.

Question: For `C=CCN1CCc2nc(N)sc2CC1`, which Potency is on record?
Answer: The Potency was “inactive”.

Question: With `CCOc1ccc(NC(C)=O)cc1` as the compound, how does the Potency read?
Answer: The Potency was “inactive”.

Question: For `C[N+]12CCC(CC1)C(OC(=O)C(O)(c1ccccc1)c1ccccc1)C2` (configuration not stated), which Potency is on record?
Answer: The Potency was “inactive”.

Question: Which Potency does the source give for `N#C/C(=C1\SCC(c2ccccc2Cl)S1)n1ccnc1` (configuration not stated) here?
Answer: The Potency was “inactive”.

Question: Which Potency does the source give for `COc1ccc(C(=O)c2ccccc2)c(O)c1` here?
Answer: Its Potency is “inactive”.

Question: Which Potency does the source give for `CCc1oc2ccccc2c1C(=O)c1cc(I)c(O)c(I)c1` here?
Answer: Its Potency is “inactive”.

Question: With `NC(=O)n1c(O)c(C(=O)c2cccs2)c2cc(Cl)ccc21` as the compound, how does the Potency read?
Answer: Its Potency is “inactive”.

Question: With `COc1ccc(CN(CCN(C)C)c2ncccn2)cc1` as the compound, how does the Potency read?
Answer: Its Potency is “inactive”.

Question: Which Potency does the source give for `C[C@H]1[C@H]2CC[C@H]3[C@@H]4CC=C5C[C@@H](N(C)C)CC[C@]5(C)[C@H]4CC[C@]23CN1C` here?
Answer: Its Potency is “inactive”.

Source: PubChem BioAssay (NCATS)
